# Reference: PubChem BioAssay (NCI)
# Compounds without any hit were thinned out: in the full panel of roughly 79,000, 15% have a hit. Unmarked numbers belong to inactive results. Activity calls are given as the source filed them. Cut-off read from the data, not from the text of the source: active = growth inhibition above about 70%; inactive = the rest.
# What was measured:
# [1] = NCI Yeast Anticancer Drug Screen. Data for the rad52 strain (AID 147);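 note: 0% = growth of vehicle-treated control cultures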; settings: S. cerevisiae rad52 mutant growth inhibition, stronger effect = higher value
# How it was run: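 Genetically altered yeast (DNA damage repair defect) treated with compound; inhibition calculated relative to vehicle.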
# [2] = NCI Yeast Anticancer Drug Screen. Data for the wt1 strain (AID 149);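 note: 0% = growth of vehicle-treated wt1 cultures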; settings: S. cerevisiae wt1 strain (SPY 50644) growth inhibition, stronger effect = higher value
# How it was run: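 Using yeast strain wt1, compound-induced growth inhibition was determined against vehicle-treated cultures.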
# [3] = NCI Yeast Anticancer Drug Screen. Data for the rad50EPP+ strain (AID 151);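 note: 0% = growth of vehicle-treated control cultures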; settings: S. cerevisiae rad50 mutant strain, stronger effect = higher value
# How it was run: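 Strain rad50EPP+; compound exposure; % growth inhibition vs vehicle.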
# [4] = NCI Yeast Anticancer Drug Screen. Data for the rad50 strain (AID 155);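 note: 0% = growth of vehicle-only cultures of the same strain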; settings: S. cerevisiae rad50 strain growth inhibition, stronger effect = higher value
# How it was run: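 Relative growth inhibition (compound vs vehicle) was measured in yeast with a defined repair-gene alteration.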
# [5] = NCI Yeast Anticancer Drug Screen. Data for the mec2-1 strain (AID 157); settings: S. cerevisiae mec2-1 strain, stronger effect = higher value
# How it was run: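 Cells of the genetically defined mec2-1 yeast strain are incubated with test compound. Inhibition of growth is calculated against vehicle-treated controls.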
# [6] = NCI Yeast Anticancer Drug Screen. Data for the rad14 strain (AID 159);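 note: 0% = growth of vehicle-treated control cultures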; settings: S. cerevisiae rad14 strain growth inhibition, stronger effect = higher value
# How it was run: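 Screen for anticancer potential: a yeast strain altered in DNA damage repair is grown with compound, and reduced growth is quantified against vehicle controls.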
# [7] = NCI Yeast Anticancer Drug Screen. Data for the sgs1 mgt1 strain (AID 161);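 note: 0% = growth of cultures given vehicle only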; settings: S. cerevisiae sgs1 mgt1 strain, stronger effect = higher value
# How it was run: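 Test agents were incubated with a DNA-repair-mutant yeast strain. Growth was then read and compared against vehicle-treated controls.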
# [8] = NCI Yeast Anticancer Drug Screen. Data for the CLN2oe strain (AID 163);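 note: 0% = growth of vehicle-only control cultures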; settings: S. cerevisiae CLN2oe strain, stronger effect = higher value
# How it was run: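 Strain altered in cell-cycle control, incubated with compound; growth compared to solvent-treated controls.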
# [9] = NCI Yeast Anticancer Drug Screen. Data for the cln2 rad14 strain (AID 165);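 note: 0% = growth equal to vehicle treated cultures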; settings: S. cerevisiae cln2 rad14 strain, stronger effect = higher value
# How it was run: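 The screen exposed genetically defined yeast (cln2 rad14) to test compounds and scored growth inhibition relative to vehicle-treated controls.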
# [10] = NCI Yeast Anticancer Drug Screen. Data for the wt2 strain (AID 169);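 note: 0% = growth of vehicle-treated yeast cultures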; settings: S. cerevisiae wt2 strain growth inhibition, stronger effect = higher value
# How it was run: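 Steps: yeast strain treated with compound; growth recorded; inhibition calculated relative to cultures given vehicle alone.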
# [11] = NCI Yeast Anticancer Drug Screen. Data for the mlh1 strain (AID 171);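 note: 0% = growth of vehicle-treated control cultures of the same strain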; settings: S. cerevisiae mlh1 strain growth inhibition, stronger effect = higher value
# How it was run: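 Yeast screen: mutant strain plus compound, growth scored against vehicle control wells.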
# [12] = NCI Yeast Anticancer Drug Screen. Data for the sgs1 strain (AID 173);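 note: 0% = growth of vehicle-only control cultures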; settings: S. cerevisiae sgs1 mutant, stronger effect = higher value
# How it was run: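 Inhibition of yeast growth served as the measure. The mutant strain was treated with each compound, and growth was normalised to cultures receiving vehicle alone.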
# [13] = NCI Yeast Anticancer Drug Screen. Data for the mlh1 rad18 strain (AID 175); settings: S. cerevisiae mlh1 rad18 strain growth inhibition, stronger effect = higher value
# How it was run: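 Compound-treated yeast growth, normalised to vehicle controls. Strain bears defined DNA repair mutations.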
# [14] = NCI Yeast Anticancer Drug Screen. Data for the rad18 strain (AID 177); settings: S. cerevisiae rad18 mutant growth inhibition, stronger effect = higher value
# How it was run: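 Inhibition values reflect reduced yeast growth compared with vehicle-treated controls, using a strain engineered with a DNA damage repair defect.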
# [15] = NCI Yeast Anticancer Drug Screen. Data for the bub3 strain (AID 167); settings: S. cerevisiae bub3 mutant strain, stronger effect = higher value
# How it was run: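 Screening used yeast with an engineered genetic alteration affecting cell cycle control. Compound-exposed cultures were compared with vehicle cultures, and reduced growth was taken as inhibition.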
# [16] = at 5.0 µM (retest, dose inferred, filed as 0.5)
# [17] = at 50.0 µM (retest, dose inferred, filed as 5.0)
smiles,measurement,setting,value
CCc1nc(N)nc(N)c1-c1ccc(NCCCCCCN)c([N+](=O)[O-])c1,growth inhibition,[1]; at 1.2 µM,-3%
same,growth inhibition,[1]; at 3.7 µM,0%
same,growth inhibition,[1]; at 11.0 µM,2%
same,growth inhibition,[1]; at 33.0 µM,11%
same,growth inhibition,[1]; at 100.0 µM,32%
same,growth inhibition,[2]; at 1.2 µM,-1%
same,growth inhibition,[2]; at 3.7 µM,-1%
same,growth inhibition,[2]; at 11.0 µM,-1%
same,growth inhibition,[2]; at 33.0 µM,-3%
same,growth inhibition,[2]; at 100.0 µM,-4%
same,growth inhibition,[3]; at 1.2 µM,-6%
same,growth inhibition,[3]; at 3.7 µM,-3%
same,growth inhibition,[3]; at 11.0 µM,-3%
same,growth inhibition,[3]; at 33.0 µM,1%
same,growth inhibition,[3]; at 100.0 µM,17%
same,growth inhibition,[4]; at 1.2 µM,0%
same,growth inhibition,[4]; at 3.7 µM,-2%
same,growth inhibition,[4]; [16],-16%
same,growth inhibition,[4]; at 11.0 µM,11%
same,growth inhibition,[4]; at 33.0 µM,17%
same,growth inhibition,[4]; [17],-4%
same,growth inhibition,[4]; at 50.0 µM,86% (active)
same,growth inhibition,[4]; at 100.0 µM,42%
same,growth inhibition,[5]; at 1.2 µM,-1%
same,growth inhibition,[5]; at 3.7 µM,-4%
same,growth inhibition,[5]; [16],4%
same,growth inhibition,[5]; at 11.0 µM,-4%
same,growth inhibition,[5]; at 33.0 µM,-4%
same,growth inhibition,[5]; [17],-10%
same,growth inhibition,[5]; at 50.0 µM,95.6% (active)
same,growth inhibition,[5]; at 100.0 µM,11%
same,growth inhibition,[6]; at 1.2 µM,4%
same,growth inhibition,[6]; at 3.7 µM,-4%
same,growth inhibition,[6]; at 11.0 µM,-3%
same,growth inhibition,[6]; at 33.0 µM,-13%
same,growth inhibition,[6]; at 100.0 µM,0%
same,growth inhibition,[7]; [16],-22%
same,growth inhibition,[7]; [17],-16%
same,growth inhibition,[7]; at 50.0 µM,92.7% (active)
same,growth inhibition,[8]; at 1.2 µM,-3%
same,growth inhibition,[8]; at 3.7 µM,1%
same,growth inhibition,[8]; at 11.0 µM,-5%
same,growth inhibition,[8]; at 33.0 µM,0%
same,growth inhibition,[8]; at 100.0 µM,-5%
same,growth inhibition,[9]; [16],-19%
same,growth inhibition,[9]; [17],83% (active)
same,growth inhibition,[9]; at 50.0 µM,96.2% (active)
same,growth inhibition,[10]; at 1.2 µM,-1%
same,growth inhibition,[10]; at 3.7 µM,0%
same,growth inhibition,[10]; at 11.0 µM,-2%
same,growth inhibition,[10]; at 33.0 µM,-3%
same,growth inhibition,[10]; at 100.0 µM,-4%
same,growth inhibition,[11]; at 1.2 µM,-4%
same,growth inhibition,[11]; at 3.7 µM,-1%
same,growth inhibition,[11]; at 11.0 µM,0%
same,growth inhibition,[11]; at 33.0 µM,-6%
same,growth inhibition,[11]; at 100.0 µM,-5%
same,growth inhibition,[12]; at 1.2 µM,-3%
same,growth inhibition,[12]; at 3.7 µM,-2%
same,growth inhibition,[12]; at 11.0 µM,-3%
same,growth inhibition,[12]; at 33.0 µM,-5%
same,growth inhibition,[12]; at 100.0 µM,-3%
same,growth inhibition,[13]; [16],-27%
same,growth inhibition,[13]; [17],-34%
same,growth inhibition,[13]; at 50.0 µM,97.2% (active)
same,growth inhibition,[14]; at 1.2 µM,-4%
same,growth inhibition,[14]; at 3.7 µM,-6%
same,growth inhibition,[14]; at 11.0 µM,-5%
same,growth inhibition,[14]; at 33.0 µM,-17%
same,growth inhibition,[14]; at 100.0 µM,-23%
N#Cc1sc2c(c1OC(=O)c1ccco1)c(=O)n(-c1ccccc1)c(=S)n2-c1ccccc1,growth inhibition,[1]; at 1.2 µM,0%
same,growth inhibition,[1]; at 3.7 µM,1%
same,growth inhibition,[1]; at 11.0 µM,-1%
same,growth inhibition,[1]; at 33.0 µM,0%
same,growth inhibition,[1]; at 100.0 µM,0%
same,growth inhibition,[2]; at 1.2 µM,-3%
same,growth inhibition,[2]; at 3.7 µM,-4%
same,growth inhibition,[2]; at 11.0 µM,-1%
same,growth inhibition,[2]; at 33.0 µM,-1%
same,growth inhibition,[2]; at 100.0 µM,0%
same,growth inhibition,[3]; at 1.2 µM,9%
same,growth inhibition,[3]; at 3.7 µM,6%
same,growth inhibition,[3]; at 11.0 µM,11%
same,growth inhibition,[3]; at 33.0 µM,8%
same,growth inhibition,[3]; at 100.0 µM,5%
same,growth inhibition,[4]; at 1.2 µM,0%
same,growth inhibition,[4]; at 3.7 µM,2%
same,growth inhibition,[4]; [16],3%
same,growth inhibition,[4]; at 11.0 µM,1%
same,growth inhibition,[4]; at 33.0 µM,0%
same,growth inhibition,[4]; [17],94% (active)
same,growth inhibition,[4]; at 50.0 µM,94.6% (active)
same,growth inhibition,[4]; at 100.0 µM,-1%
same,growth inhibition,[5]; at 1.2 µM,-1%
same,growth inhibition,[5]; at 3.7 µM,-1%
same,growth inhibition,[5]; [16],7%
same,growth inhibition,[5]; at 11.0 µM,-2%
same,growth inhibition,[5]; at 33.0 µM,-6%
same,growth inhibition,[5]; [17],82% (active)
same,growth inhibition,[5]; at 50.0 µM,95% (active)
same,growth inhibition,[5]; at 100.0 µM,0%
same,growth inhibition,[6]; at 1.2 µM,1%
same,growth inhibition,[6]; at 3.7 µM,1%
same,growth inhibition,[6]; at 11.0 µM,3%
same,growth inhibition,[6]; at 33.0 µM,2%
same,growth inhibition,[6]; at 100.0 µM,-2%
same,growth inhibition,[7]; [16],0%
same,growth inhibition,[7]; [17],95% (active)
same,growth inhibition,[7]; at 50.0 µM,95.7% (active)
same,growth inhibition,[8]; at 1.2 µM,-2%
same,growth inhibition,[8]; at 3.7 µM,-1%
same,growth inhibition,[8]; at 11.0 µM,4%
same,growth inhibition,[8]; at 33.0 µM,-1%
same,growth inhibition,[8]; at 100.0 µM,-6%
same,growth inhibition,[9]; [16],23%
same,growth inhibition,[9]; [17],91% (active)
same,growth inhibition,[9]; at 50.0 µM,94% (active)
same,growth inhibition,[15]; at 1.2 µM,0%
same,growth inhibition,[15]; at 3.7 µM,-4%
same,growth inhibition,[15]; [16],13%
same,growth inhibition,[15]; at 11.0 µM,-3%
same,growth inhibition,[15]; at 33.0 µM,0%
same,growth inhibition,[15]; [17],91% (active)
same,growth inhibition,[15]; at 50.0 µM,95.4% (active)
same,growth inhibition,[15]; at 100.0 µM,-6%
same,growth inhibition,[10]; at 1.2 µM,-1%
same,growth inhibition,[10]; at 3.7 µM,-1%
same,growth inhibition,[10]; at 11.0 µM,-2%
same,growth inhibition,[10]; at 33.0 µM,-9%
same,growth inhibition,[10]; at 100.0 µM,3%
same,growth inhibition,[13]; [16],59%
same,growth inhibition,[13]; [17],94% (active)
same,growth inhibition,[13]; at 50.0 µM,95.2% (active)
same,growth inhibition,[14]; at 1.2 µM,0%
same,growth inhibition,[14]; at 3.7 µM,1%
same,growth inhibition,[14]; at 11.0 µM,-17%
same,growth inhibition,[14]; at 33.0 µM,2%
same,growth inhibition,[14]; at 100.0 µM,-1%
